Laboratory results published in ChEMBL document CHEMBL2218924, “A broad activity screen in support of a chemogenomic map for kinase signalling research and drug discovery” (Biochem J, 2013).

Experiments:
[1] = target: MAP kinase-activated protein kinase 2 (Homo sapiens) (UniProt P49137); details: at 10 µM
[2] = target: MAP kinase-activated protein kinase 3 (Homo sapiens) (UniProt Q16644); details: at 10 µM
[3] = target: Serine/threonine-protein kinase MARK1 (Homo sapiens) (UniProt Q9P0L2); details: at 1 µM
[4] = target: Serine/threonine-protein kinase MARK1 (Homo sapiens) (UniProt Q9P0L2); details: at 10 µM
[5] = target: Dual specificity mitogen-activated protein kinase kinase 1 (Homo sapiens) (UniProt Q02750); details: at 1 µM
[6] = target: Dual specificity mitogen-activated protein kinase kinase 1 (Homo sapiens) (UniProt Q02750); details: at 10 µM
[7] = target: Maternal embryonic leucine zipper kinase (Homo sapiens) (UniProt Q14680); details: at 1 µM
[8] = target: Maternal embryonic leucine zipper kinase (Homo sapiens) (UniProt Q14680); details: at 10 µM
[9] = target: Misshapen-like kinase 1 (Homo sapiens) (UniProt Q8N4C8); details: at 1 µM
[10] = target: Misshapen-like kinase 1 (Homo sapiens) (UniProt Q8N4C8); details: at 10 µM
[11] = target: T1, Dual specificity mitogen-activated protein kinase kinase 6 (Homo sapiens) (UniProt P52564); details: at 1 µM
T1 sequence (whole entry): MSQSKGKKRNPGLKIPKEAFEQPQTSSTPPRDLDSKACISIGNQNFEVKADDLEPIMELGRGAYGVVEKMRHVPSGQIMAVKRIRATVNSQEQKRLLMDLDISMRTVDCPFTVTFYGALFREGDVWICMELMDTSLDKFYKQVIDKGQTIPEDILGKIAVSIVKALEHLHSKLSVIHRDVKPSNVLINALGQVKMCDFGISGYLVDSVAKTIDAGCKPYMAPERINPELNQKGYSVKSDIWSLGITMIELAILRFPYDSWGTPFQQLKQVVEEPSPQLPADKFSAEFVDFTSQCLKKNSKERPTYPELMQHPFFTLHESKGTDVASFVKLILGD

[12] = target: T1, Dual specificity mitogen-activated protein kinase kinase 6 (Homo sapiens); details: at 10 µM
[13] = target: T2, Dual specificity mitogen-activated protein kinase kinase 7 (Homo sapiens) (UniProt O14733); details: at 1 µM
T2 sequence (whole entry): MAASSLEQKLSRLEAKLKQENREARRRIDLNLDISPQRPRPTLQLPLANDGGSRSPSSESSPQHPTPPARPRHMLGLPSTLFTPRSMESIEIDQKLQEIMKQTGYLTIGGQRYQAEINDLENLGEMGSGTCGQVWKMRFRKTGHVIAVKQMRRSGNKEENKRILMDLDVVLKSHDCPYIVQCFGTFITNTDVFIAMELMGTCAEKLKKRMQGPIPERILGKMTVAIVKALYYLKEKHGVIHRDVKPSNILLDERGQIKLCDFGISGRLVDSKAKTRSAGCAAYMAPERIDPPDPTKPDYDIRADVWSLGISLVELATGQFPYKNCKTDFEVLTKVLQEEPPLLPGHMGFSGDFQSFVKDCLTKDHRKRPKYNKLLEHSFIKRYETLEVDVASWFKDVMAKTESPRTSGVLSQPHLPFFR

[14] = target: T2, Dual specificity mitogen-activated protein kinase kinase 7 (Homo sapiens); details: at 10 µM
[15] = target: Myosin light chain kinase, smooth muscle (Homo sapiens) (UniProt Q15746); details: at 1 µM
[16] = target: Myosin light chain kinase, smooth muscle (Homo sapiens) (UniProt Q15746); details: at 10 µM
[17] = target: Mitogen-activated protein kinase kinase kinase 9 (Homo sapiens) (UniProt P80192); details: at 1 µM
[18] = target: Mitogen-activated protein kinase kinase kinase 9 (Homo sapiens) (UniProt P80192); details: at 10 µM
[19] = target: Serine/threonine-protein kinase MRCK alpha (Homo sapiens) (UniProt Q5VT25); details: at 1 µM
[20] = target: Serine/threonine-protein kinase MRCK alpha (Homo sapiens) (UniProt Q5VT25); details: at 10 µM

Chain of Serine/threonine-protein kinase MARK1 (Homo sapiens) (Q9P0L2 whole entry, looked up): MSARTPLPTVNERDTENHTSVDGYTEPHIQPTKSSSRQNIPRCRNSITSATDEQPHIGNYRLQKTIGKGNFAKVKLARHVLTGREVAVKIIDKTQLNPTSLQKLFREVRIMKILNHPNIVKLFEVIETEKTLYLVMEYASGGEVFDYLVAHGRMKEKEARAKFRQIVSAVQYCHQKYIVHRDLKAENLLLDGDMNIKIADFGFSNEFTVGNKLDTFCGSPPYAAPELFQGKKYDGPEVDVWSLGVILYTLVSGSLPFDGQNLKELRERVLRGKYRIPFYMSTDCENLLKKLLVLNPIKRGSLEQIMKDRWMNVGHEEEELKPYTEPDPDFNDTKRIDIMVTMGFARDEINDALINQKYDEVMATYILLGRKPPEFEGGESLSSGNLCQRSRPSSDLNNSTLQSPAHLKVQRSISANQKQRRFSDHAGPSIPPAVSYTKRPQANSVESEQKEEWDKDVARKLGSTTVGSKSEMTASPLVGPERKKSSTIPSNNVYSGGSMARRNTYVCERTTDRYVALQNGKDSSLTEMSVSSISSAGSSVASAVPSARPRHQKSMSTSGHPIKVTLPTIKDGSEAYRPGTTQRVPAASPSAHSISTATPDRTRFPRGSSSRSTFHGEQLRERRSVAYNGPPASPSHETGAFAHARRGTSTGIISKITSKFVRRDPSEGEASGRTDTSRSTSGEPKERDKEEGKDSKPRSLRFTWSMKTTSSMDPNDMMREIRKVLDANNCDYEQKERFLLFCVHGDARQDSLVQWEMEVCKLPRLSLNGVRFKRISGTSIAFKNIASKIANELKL
Chain of Myosin light chain kinase, smooth muscle (Homo sapiens) (Q15746 whole entry): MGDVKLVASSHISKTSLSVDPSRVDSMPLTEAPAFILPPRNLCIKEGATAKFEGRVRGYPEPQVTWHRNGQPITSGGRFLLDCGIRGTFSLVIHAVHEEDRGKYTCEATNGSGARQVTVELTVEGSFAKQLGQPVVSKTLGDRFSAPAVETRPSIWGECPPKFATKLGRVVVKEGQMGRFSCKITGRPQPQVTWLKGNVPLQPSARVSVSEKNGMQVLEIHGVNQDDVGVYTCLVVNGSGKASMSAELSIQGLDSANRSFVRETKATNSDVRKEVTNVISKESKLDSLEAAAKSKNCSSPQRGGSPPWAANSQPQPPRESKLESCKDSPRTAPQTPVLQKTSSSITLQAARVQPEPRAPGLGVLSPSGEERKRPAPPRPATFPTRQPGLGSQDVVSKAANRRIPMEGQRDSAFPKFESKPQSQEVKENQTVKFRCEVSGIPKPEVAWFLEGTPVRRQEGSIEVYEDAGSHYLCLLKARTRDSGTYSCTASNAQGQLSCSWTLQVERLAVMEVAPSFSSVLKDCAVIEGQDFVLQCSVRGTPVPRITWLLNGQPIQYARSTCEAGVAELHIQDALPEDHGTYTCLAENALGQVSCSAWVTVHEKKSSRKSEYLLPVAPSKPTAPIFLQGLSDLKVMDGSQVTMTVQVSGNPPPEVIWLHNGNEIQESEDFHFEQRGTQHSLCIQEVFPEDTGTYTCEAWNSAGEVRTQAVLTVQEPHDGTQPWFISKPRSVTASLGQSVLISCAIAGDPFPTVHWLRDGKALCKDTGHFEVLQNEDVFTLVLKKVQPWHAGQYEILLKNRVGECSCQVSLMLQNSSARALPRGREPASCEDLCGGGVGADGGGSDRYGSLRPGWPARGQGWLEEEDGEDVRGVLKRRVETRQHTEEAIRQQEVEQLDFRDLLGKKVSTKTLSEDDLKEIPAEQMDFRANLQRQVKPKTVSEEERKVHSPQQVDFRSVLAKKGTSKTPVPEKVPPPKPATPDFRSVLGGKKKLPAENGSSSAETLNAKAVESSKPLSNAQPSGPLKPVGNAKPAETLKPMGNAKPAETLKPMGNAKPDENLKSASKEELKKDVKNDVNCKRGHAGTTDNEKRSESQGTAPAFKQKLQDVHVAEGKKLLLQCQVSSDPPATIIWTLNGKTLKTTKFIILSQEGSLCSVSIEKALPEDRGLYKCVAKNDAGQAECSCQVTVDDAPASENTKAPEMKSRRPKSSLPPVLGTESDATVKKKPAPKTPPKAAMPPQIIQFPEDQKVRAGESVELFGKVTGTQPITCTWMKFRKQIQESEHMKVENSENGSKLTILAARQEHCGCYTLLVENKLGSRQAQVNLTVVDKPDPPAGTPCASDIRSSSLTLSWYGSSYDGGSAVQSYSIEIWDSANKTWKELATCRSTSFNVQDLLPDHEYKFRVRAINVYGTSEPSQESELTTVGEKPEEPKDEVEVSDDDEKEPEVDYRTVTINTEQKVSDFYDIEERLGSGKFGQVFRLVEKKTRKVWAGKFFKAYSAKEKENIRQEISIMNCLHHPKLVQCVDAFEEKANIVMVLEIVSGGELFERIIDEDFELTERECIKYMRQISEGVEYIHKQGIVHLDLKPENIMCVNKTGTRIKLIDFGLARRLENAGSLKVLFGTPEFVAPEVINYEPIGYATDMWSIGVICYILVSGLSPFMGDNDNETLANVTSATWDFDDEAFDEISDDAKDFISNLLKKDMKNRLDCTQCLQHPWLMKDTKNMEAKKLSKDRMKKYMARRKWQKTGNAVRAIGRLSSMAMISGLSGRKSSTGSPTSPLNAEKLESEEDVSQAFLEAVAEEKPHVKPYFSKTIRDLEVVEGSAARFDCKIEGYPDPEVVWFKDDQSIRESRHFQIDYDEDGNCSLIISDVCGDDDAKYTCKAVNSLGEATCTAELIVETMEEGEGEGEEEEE
Chain of MAP kinase-activated protein kinase 2 (Homo sapiens) (P49137 whole entry, looked up): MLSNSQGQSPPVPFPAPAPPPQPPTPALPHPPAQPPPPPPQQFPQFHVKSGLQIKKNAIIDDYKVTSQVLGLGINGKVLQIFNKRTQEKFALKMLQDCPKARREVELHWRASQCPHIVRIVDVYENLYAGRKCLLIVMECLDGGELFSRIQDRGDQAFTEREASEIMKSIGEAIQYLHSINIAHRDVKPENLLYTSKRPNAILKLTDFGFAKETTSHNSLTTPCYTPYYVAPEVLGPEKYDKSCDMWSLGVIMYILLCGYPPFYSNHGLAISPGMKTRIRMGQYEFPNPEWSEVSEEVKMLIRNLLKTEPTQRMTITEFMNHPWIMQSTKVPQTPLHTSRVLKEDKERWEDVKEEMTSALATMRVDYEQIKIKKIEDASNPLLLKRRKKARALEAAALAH
Chain of MAP kinase-activated protein kinase 3 (Homo sapiens) (Q16644 whole entry, looked up): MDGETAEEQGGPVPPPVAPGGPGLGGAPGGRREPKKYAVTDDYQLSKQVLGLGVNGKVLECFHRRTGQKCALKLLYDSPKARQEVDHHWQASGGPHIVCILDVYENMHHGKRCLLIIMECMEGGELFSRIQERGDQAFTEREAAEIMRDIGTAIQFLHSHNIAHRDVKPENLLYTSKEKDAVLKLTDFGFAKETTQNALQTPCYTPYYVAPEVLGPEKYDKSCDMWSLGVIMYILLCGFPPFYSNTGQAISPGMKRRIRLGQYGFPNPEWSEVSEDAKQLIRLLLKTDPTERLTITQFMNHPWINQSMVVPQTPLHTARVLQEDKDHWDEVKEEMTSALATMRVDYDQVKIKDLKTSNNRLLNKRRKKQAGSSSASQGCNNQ
Chain of Mitogen-activated protein kinase kinase kinase 9 (Homo sapiens) (P80192 whole entry, looked up): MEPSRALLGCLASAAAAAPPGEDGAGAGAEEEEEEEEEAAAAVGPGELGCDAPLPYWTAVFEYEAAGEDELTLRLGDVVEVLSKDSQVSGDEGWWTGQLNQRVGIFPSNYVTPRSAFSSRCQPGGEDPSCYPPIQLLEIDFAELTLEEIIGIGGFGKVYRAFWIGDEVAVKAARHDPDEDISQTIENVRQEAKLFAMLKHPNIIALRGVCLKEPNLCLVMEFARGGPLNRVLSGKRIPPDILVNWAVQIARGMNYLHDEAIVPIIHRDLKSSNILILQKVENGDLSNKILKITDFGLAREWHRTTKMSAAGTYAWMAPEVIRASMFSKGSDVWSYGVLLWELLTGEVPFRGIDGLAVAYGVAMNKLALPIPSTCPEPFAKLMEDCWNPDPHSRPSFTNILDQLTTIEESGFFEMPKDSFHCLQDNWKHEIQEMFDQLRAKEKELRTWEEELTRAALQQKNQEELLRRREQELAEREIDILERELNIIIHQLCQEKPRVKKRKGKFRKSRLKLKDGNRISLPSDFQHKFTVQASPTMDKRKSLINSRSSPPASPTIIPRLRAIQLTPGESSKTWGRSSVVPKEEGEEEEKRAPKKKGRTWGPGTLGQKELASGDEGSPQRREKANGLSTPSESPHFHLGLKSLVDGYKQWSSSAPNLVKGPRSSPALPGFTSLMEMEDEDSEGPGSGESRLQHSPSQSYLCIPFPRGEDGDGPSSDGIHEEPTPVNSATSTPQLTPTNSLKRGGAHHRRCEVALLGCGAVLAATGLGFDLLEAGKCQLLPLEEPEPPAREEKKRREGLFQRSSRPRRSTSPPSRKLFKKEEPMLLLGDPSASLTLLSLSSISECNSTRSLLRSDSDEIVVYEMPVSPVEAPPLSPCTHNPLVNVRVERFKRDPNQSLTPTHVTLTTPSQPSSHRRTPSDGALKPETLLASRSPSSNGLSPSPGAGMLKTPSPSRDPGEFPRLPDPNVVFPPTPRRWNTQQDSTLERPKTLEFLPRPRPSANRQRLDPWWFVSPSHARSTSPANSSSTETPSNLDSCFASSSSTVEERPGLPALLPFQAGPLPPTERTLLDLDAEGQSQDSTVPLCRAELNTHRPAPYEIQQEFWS
Chain of Dual specificity mitogen-activated protein kinase kinase 1 (Homo sapiens) (Q02750 whole entry): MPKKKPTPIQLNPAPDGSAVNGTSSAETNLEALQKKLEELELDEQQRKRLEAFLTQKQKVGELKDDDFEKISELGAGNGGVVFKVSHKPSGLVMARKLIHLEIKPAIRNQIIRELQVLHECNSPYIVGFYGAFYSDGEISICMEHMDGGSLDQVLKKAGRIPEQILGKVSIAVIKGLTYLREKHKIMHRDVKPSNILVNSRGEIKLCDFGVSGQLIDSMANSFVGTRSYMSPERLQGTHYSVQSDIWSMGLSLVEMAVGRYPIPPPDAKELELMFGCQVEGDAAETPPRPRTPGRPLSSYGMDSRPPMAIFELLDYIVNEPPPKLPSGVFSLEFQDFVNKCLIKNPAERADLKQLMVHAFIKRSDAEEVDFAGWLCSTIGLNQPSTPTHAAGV

SMILES	residual activity [1] [%]	residual activity [2] [%]	residual activity [3] [%]	residual activity [4] [%]	residual activity [5] [%]	residual activity [6] [%]	residual activity [7] [%]	residual activity [8] [%]	residual activity [9] [%]	residual activity [10] [%]	residual activity [11] [%]	residual activity [12] [%]	residual activity [13] [%]	residual activity [14] [%]	residual activity [15] [%]	residual activity [16] [%]	residual activity [17] [%]	residual activity [18] [%]	residual activity [19] [%]	residual activity [20] [%]
CNc1cc2c(Nc3cccc(Br)c3)ncnc2cn1	112	99	88	73	84	53	109	112	92	87	72	79	100	93	55	49	68	53	98	101
Nc1n[nH]c2nnc(-c3c(-c4ccccc4)nn4ccccc34)cc12	94	93	83	78	89	38	91	97	89	39	104	65	88	70	113	74	86	31	111	98
O=C1NC(=O)c2c1c1c3ccccc3[nH]c1c1[nH]c3cc(Br)ccc3c21	93	89	67	34	75	98	87	82	109	90	94	87	87	86	27	37	85	31	87	88
CCOc1cc2ncnc(Nc3cccc(Br)c3)c2cc1OCC	72	82	82	69	117	50	91	62	88	50	81	44	91	72	69	41	72	26	88	99
Oc1ccc(Nc2nc(-c3ccc(Cl)cc3)cs2)cc1	71	116	104	93	106	112	114	100	104	83	82	52	91	93	118	56	92	36	118	135
COc1ccc(C(=O)Nc2sc3c(c2C(N)=O)CCCC3)cc1OC	88	79	81	81	120	101	78	78	95	92	80	120	90	73	80	66	90	96	92	85
COc1cc2ncnc(N3CCN(C(=O)Nc4ccc(Oc5ccccc5)cc4)CC3)c2cc1OC	110	117	86	78	115	94	81	101	95	88	87	81	144	111	77	97	87	91	–	–
CCN(CC)CCCCN1c2ccccc2Oc2ccc(Cl)cc21	133	146	106	106	117	115	96	105	107	95	99	119	120	118	79	102	93	102	133	119
CO[C@@H]1[C@H](N(C)C(=O)c2ccccc2)C[C@H]2O[C@]1(C)n1c3ccccc3c3c4c(c5c6ccccc6n2c5c31)C(=O)NC4	47	37	1	0	74	56	5	2	52	18	52	58	111	135	13	10	1	1	93	102
Oc1n[nH]c2nnc(-c3c(-c4ccccc4)nn4ccccc34)cc12	90	86	75	76	104	109	53	36	105	92	126	89	95	101	84	52	89	48	94	79
O=C(Nc1cccc(Nc2cc(Nc3cccc(C(F)(F)F)c3)ncn2)c1)C1CC1	71	91	83	79	78	88	89	89	105	97	76	66	104	106	75	81	79	36	92	115
Nc1nc(Nc2ccc(S(N)(=O)=O)cc2)nn1C(=S)Nc1c(F)cccc1F	9	41	-1	0	16	6	17	24	18	2	26	20	65	16	79	29	-1	-1	28	24
O=c1cc(-c2cccc3c2Sc2ccccc2S3)oc(N2CCOCC2)c1	85	79	104	96	111	104	93	90	111	100	113	78	106	82	114	69	103	96	110	112
